{"source": "PubChem BioAssay AID1159580", "about": "(chemical genetic matrix, 2015)", "assay": "chemical genetic growth profiling, strain panel (AID 1159580);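 also: tested at 20 µM; growth read once vehicle control cultures reached saturation at 30 °C; 1 = growth at the plate median or of vehicle wells; lower values mean less growth of the strain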", "details": "growth OD", "note": "Among all 5,500 compounds or so, about 2,000 (36%) were called active. About 18% were inconclusive and are not listed. The list shows a part of the results. Values without a mark were called inactive. Rule as the data show it: active = normalized growth mostly below about 0.91 (no sharp cut-off); inconclusive = no clear call, values can overlap the other calls; inactive = mostly above about 0.92.", "data": [{"smiles": "COc1ccc2c(c1)O[C@H]1c3ccc(OC)cc3OC[C@@H]21", "values": [{"measurement": "normalized growth", "setting": "S. cerevisiae deletion strains, locus YJR075W, strain HOC1, active compounds read low", "result": 0.969}, {"measurement": "normalized growth", "setting": "S. cerevisiae deletion strains, locus YKL009W, strain mrt4, active compounds read low", "result": "0.837 (active)"}, {"measurement": "normalized growth", "setting": "S. cerevisiae deletion strains, locus YKL068W, active compounds read low", "result": 0.99}, {"measurement": "normalized growth", "setting": "S. cerevisiae deletion strains, locus YKL085W, strain MDH1 (second series), active compounds read low", "result": 0.98}, {"measurement": "normalized growth", "setting": "S. cerevisiae deletion strains, locus YKL085W, strain MDH1, active compounds read low", "result": 0.98}, {"measurement": "normalized growth", "setting": "S. cerevisiae deletion strains, locus YKL160W, strain elf1, active compounds read low", "result": 1.03}, {"measurement": "normalized growth", "setting": "S. cerevisiae deletion strains, locus YKL190W, strain CNB1, active compounds read low", "result": 1.01}, {"measurement": "normalized growth", "setting": "S. cerevisiae deletion strains, locus YKR001C, strain vps1, active compounds read low", "result": 0.936}, {"measurement": "normalized growth", "setting": "S. cerevisiae deletion strains, locus YKR026C, strain gcn3, active compounds read low", "result": 1.02}, {"measurement": "normalized growth", "setting": "S. cerevisiae deletion strains, locus YKR091W, strain srl3, active compounds read low", "result": 1.03}, {"measurement": "normalized growth", "setting": "S. cerevisiae deletion strains, locus YLL001W, strain dnm1, active compounds read low", "result": 1.02}, {"measurement": "normalized growth", "setting": "S. cerevisiae deletion strains, locus YLL026W, active compounds read low", "result": 1.03}, {"measurement": "normalized growth", "setting": "S. cerevisiae deletion strains, locus YLL041C, strain sdh2, active compounds read low", "result": 1.03}, {"measurement": "normalized growth", "setting": "S. cerevisiae deletion strains, locus YLR027C, strain aat2, active compounds read low", "result": 1.01}, {"measurement": "normalized growth", "setting": "S. cerevisiae deletion strains, locus YLR039C, strain RIC1, active compounds read low", "result": 0.767}, {"measurement": "normalized growth", "setting": "S. cerevisiae deletion strains, locus YLR058C, strain SHM2, active compounds read low", "result": 0.957}, {"measurement": "normalized growth", "setting": "S. cerevisiae deletion strains, locus YLR102C, strain apc9, active compounds read low", "result": 0.949}, {"measurement": "normalized growth", "setting": "S. cerevisiae deletion strains, locus YLR113W, strain HOG1, active compounds read low", "result": 1.02}, {"measurement": "normalized growth", "setting": "S. cerevisiae deletion strains, locus YLR221C, strain rsa3, active compounds read low", "result": 1.02}, {"measurement": "normalized growth", "setting": "S. cerevisiae deletion strains, locus YLR258W, strain gsy2, active compounds read low", "result": 1.03}, {"measurement": "normalized growth", "setting": "S. cerevisiae deletion strains, locus YLR262C, strain YPT6 (second series), active compounds read low", "result": 1}, {"measurement": "normalized growth", "setting": "S. cerevisiae deletion strains, locus YLR262C, strain YPT6, active compounds read low", "result": 0.744}, {"measurement": "normalized growth", "setting": "S. cerevisiae deletion strains, locus YLR268W, strain sec22, active compounds read low", "result": 0.9}, {"measurement": "normalized growth", "setting": "S. cerevisiae deletion strains, locus YLR320W, strain mms22, active compounds read low", "result": 1.02}, {"measurement": "normalized growth", "setting": "S. cerevisiae deletion strains, locus YLR330W, strain CHS5, active compounds read low", "result": 0.975}, {"measurement": "normalized growth", "setting": "S. cerevisiae deletion strains, locus YLR342W, strain FKS1, active compounds read low", "result": 1.02}, {"measurement": "normalized growth", "setting": "S. cerevisiae deletion strains, locus YLR357W, strain rsc2, active compounds read low", "result": 0.99}, {"measurement": "normalized growth", "setting": "S. cerevisiae deletion strains, locus YLR370C, strain arc18, active compounds read low", "result": 1.03}, {"measurement": "normalized growth", "setting": "S. cerevisiae deletion strains, locus YLR371W, strain rom2, active compounds read low", "result": 0.972}, {"measurement": "normalized growth", "setting": "S. cerevisiae deletion strains, locus YLR384C, strain iki3, active compounds read low", "result": 1.03}, {"measurement": "normalized growth", "setting": "S. cerevisiae deletion strains, locus YLR418C, strain cdc73, active compounds read low", "result": "0.691 (active)"}, {"measurement": "normalized growth", "setting": "S. cerevisiae deletion strains, locus YML016C, strain PPZ1, active compounds read low", "result": 0.985}, {"measurement": "normalized growth", "setting": "S. cerevisiae deletion strains, locus YML032C, strain rad52, active compounds read low", "result": "0.873 (active)"}, {"measurement": "normalized growth", "setting": "S. cerevisiae deletion strains, locus YML120C, strain ndi1, active compounds read low", "result": 1.02}, {"measurement": "normalized growth", "setting": "S. cerevisiae deletion strains, locus YML124C, strain tub3, active compounds read low", "result": 0.95}, {"measurement": "normalized growth", "setting": "S. cerevisiae deletion strains, locus YMR058W, strain fet3, active compounds read low", "result": 1.02}, {"measurement": "normalized growth", "setting": "S. cerevisiae deletion strains, locus YMR078C, strain ctf18, active compounds read low", "result": 0.915}, {"measurement": "normalized growth", "setting": "S. cerevisiae deletion strains, locus YMR125W, strain sto1, active compounds read low", "result": 1.02}, {"measurement": "normalized growth", "setting": "S. cerevisiae deletion strains, locus YMR129W, active compounds read low", "result": 1.03}, {"measurement": "normalized growth", "setting": "S. cerevisiae deletion strains, locus YMR205C, strain PFK2, active compounds read low", "result": 1.04}, {"measurement": "normalized growth", "setting": "S. cerevisiae deletion strains, locus YMR223W, strain ubp8, active compounds read low", "result": 0.92}, {"measurement": "normalized growth", "setting": "S. cerevisiae deletion strains, locus YMR231W, strain pep5, active compounds read low", "result": 1.03}, {"measurement": "normalized growth", "setting": "S. cerevisiae deletion strains, locus YMR307W, strain GAS1, active compounds read low", "result": 0.927}, {"measurement": "normalized growth", "setting": "S. cerevisiae deletion strains, locus YNL067W, strain RPL9B, active compounds read low", "result": 0.989}, {"measurement": "normalized growth", "setting": "S. cerevisiae deletion strains, locus YNL071W, strain lat1, active compounds read low", "result": 1.01}, {"measurement": "normalized growth", "setting": "S. cerevisiae deletion strains, locus YNL153C, strain GIM3, active compounds read low", "result": 0.953}, {"measurement": "normalized growth", "setting": "S. cerevisiae deletion strains, locus YNL183C, strain NPR1, active compounds read low", "result": 0.946}, {"measurement": "normalized growth", "setting": "S. cerevisiae deletion strains, locus YNL209W, strain ssb2, active compounds read low", "result": 1.01}, {"measurement": "normalized growth", "setting": "S. cerevisiae deletion strains, locus YNL233W, strain BNI4, active compounds read low", "result": 0.953}, {"measurement": "normalized growth", "setting": "S. cerevisiae deletion strains, locus YNL248C, strain rpa49, active compounds read low", "result": 1.02}, {"measurement": "normalized growth", "setting": "S. cerevisiae deletion strains, locus YNL250W, strain rad50, active compounds read low", "result": 0.993}, {"measurement": "normalized growth", "setting": "S. cerevisiae deletion strains, locus YNL271C, strain bni1, active compounds read low", "result": 0.944}, {"measurement": "normalized growth", "setting": "S. cerevisiae deletion strains, locus YNL298W, strain CLA4, active compounds read low", "result": "0.908 (active)"}, {"measurement": "normalized growth", "setting": "S. cerevisiae deletion strains, locus YNL307C, strain MCK1, active compounds read low", "result": "0.475 (active)"}, {"measurement": "normalized growth", "setting": "S. cerevisiae deletion strains, locus YNL322C, strain KRE1 (second series), active compounds read low", "result": 1.04}, {"measurement": "normalized growth", "setting": "S. cerevisiae deletion strains, locus YNR049C, strain mso1, active compounds read low", "result": 1.02}, {"measurement": "normalized growth", "setting": "S. cerevisiae deletion strains, locus YNR052C, strain pop2, active compounds read low", "result": 0.963}, {"measurement": "normalized growth", "setting": "S. cerevisiae deletion strains, locus YOL012C, strain htz1", "result": 1.39}, {"measurement": "normalized growth", "setting": "S. cerevisiae deletion strains, locus YOL147C, strain pex11, active compounds read low", "result": "0.886 (active)"}, {"measurement": "normalized growth", "setting": "S. cerevisiae deletion strains, locus YOR001W, strain rrp6, active compounds read low", "result": 1.02}, {"measurement": "normalized growth", "setting": "S. cerevisiae deletion strains, locus YOR061W, strain CKA2, active compounds read low", "result": 0.997}, {"measurement": "normalized growth", "setting": "S. cerevisiae deletion strains, locus YOR069W, strain VPS5, active compounds read low", "result": 0.982}, {"measurement": "normalized growth", "setting": "S. cerevisiae deletion strains, locus YOR070C, strain gyp1, active compounds read low", "result": 1.01}, {"measurement": "normalized growth", "setting": "S. cerevisiae deletion strains, locus YOR080W, strain dia2, active compounds read low", "result": 1.02}, {"measurement": "normalized growth", "setting": "S. cerevisiae deletion strains, locus YOR083W, strain WHI5, active compounds read low", "result": 1.03}, {"measurement": "normalized growth", "setting": "S. cerevisiae deletion strains, locus YOR106W, strain vam3, active compounds read low", "result": 1.03}, {"measurement": "normalized growth", "setting": "S. cerevisiae deletion strains, locus YOR136W, strain idh2, active compounds read low", "result": 0.953}, {"measurement": "normalized growth", "setting": "S. cerevisiae deletion strains, locus YOR144C, strain elg1, active compounds read low", "result": 0.951}, {"measurement": "normalized growth", "setting": "S. cerevisiae deletion strains, locus YOR184W, strain ser1, active compounds read low", "result": "0.685 (active)"}, {"measurement": "normalized growth", "setting": "S. cerevisiae deletion strains, locus YOR231W, strain MKK1, active compounds read low", "result": 0.979}, {"measurement": "normalized growth", "setting": "S. cerevisiae deletion strains, locus YOR265W, strain rbl2, active compounds read low", "result": 1.03}, {"measurement": "normalized growth", "setting": "S. cerevisiae deletion strains, locus YOR270C, strain vph1, active compounds read low", "result": 1.01}, {"measurement": "normalized growth", "setting": "S. cerevisiae deletion strains, locus YOR290C, strain snf2, active compounds read low", "result": 1.04}, {"measurement": "normalized growth", "setting": "S. cerevisiae deletion strains, locus YOR316C, strain cot1, active compounds read low", "result": 0.962}, {"measurement": "normalized growth", "setting": "S. cerevisiae deletion strains, locus YPL051W, strain arl3, active compounds read low", "result": 1.03}, {"measurement": "normalized growth", "setting": "S. cerevisiae deletion strains, locus YPL078C, strain atp4, active compounds read low", "result": 1.04}, {"measurement": "normalized growth", "setting": "S. cerevisiae deletion strains, locus YPL106C, strain sse1, active compounds read low", "result": 1.03}, {"measurement": "normalized growth", "setting": "S. cerevisiae deletion strains, locus YPL240C, strain hsp82, active compounds read low", "result": 1.02}, {"measurement": "normalized growth", "setting": "S. cerevisiae deletion strains, locus YPL241C, strain CIN2, active compounds read low", "result": 0.982}, {"measurement": "normalized growth", "setting": "S. cerevisiae deletion strains, locus YPL256C, strain CLN2, active compounds read low", "result": 0.939}, {"measurement": "normalized growth", "setting": "S. cerevisiae deletion strains, locus YPR119W, strain clb2, active compounds read low", "result": 0.939}, {"measurement": "normalized growth", "setting": "S. cerevisiae deletion strains, locus YPR141C, strain kar3, active compounds read low", "result": 0.975}, {"measurement": "normalized growth", "setting": "S. cerevisiae deletion strains, locus YPR163C, strain tif3, active compounds read low", "result": "0.677 (active)"}, {"measurement": "normalized growth", "setting": "S. cerevisiae deletion strains, locus YPR167C, strain met16, active compounds read low", "result": "0.907 (active)"}, {"measurement": "normalized growth", "setting": "S. cerevisiae deletion strains, strain wtn01, active compounds read low", "result": "0.886 (active)"}, {"measurement": "normalized growth", "setting": "S. cerevisiae strains, strain wild type, active compounds read low", "result": 1.01}]}]}
